Screening data deposited in PubChem by National Center for Advancing Translational Sciences (NCATS).
TexasRed fluor: Total Fluorescence Counterscreen for Inhibitors of the Interaction of Thyroid Hormone Receptor and Steroid Receptor Coregulator 2. TRb/SRC2 Texas Red total fluorescence interference. Potency, µM (titrated, usually from 106 µM). hit rate 0.29% among 280,000. AID 1479, 2009; active means well fitted curve in either direction with a large enough effect
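Human TRβ ligand-binding domain (0.6 uM) and Texas Red SRC2 peptide (20 nM) in Tris buffer with 1 uM T3 and 5% DMSO were incubated with pinned compound for 5 hr at ambient temperature. Total fluorescence was computed as S + 2P (555/632 nm).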
TSHR antag: Antagonists of the Thyroid Stimulating Hormone Receptor: HTS campaign. Thyrotropin receptor (Homo sapiens), P16473. hit rate 0.2% among 330,000. AID 504810, 2011. activity change, negative = inhibition, % at 11.5 µM. TSHR-expressing cells, TSH-stimulated cAMP HTRF, 2 h; active compounds read low;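 active means activity change below a set negative limit, meaning inhibition stronger than a set level, cut at about -70% in these data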
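Cell-based HTRF cAMP assay; TSHR cells + compound, TSH EC80 (4nM final), 2 h, 37 deg C. Lysis with anti-cAMP cryptate and cAMP-d2, 30 min RT, read 665/620 nm.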
TRb-SRC2 inh: qHTS for Inhibitors of the Interaction of Thyroid Hormone Receptor and Steroid Receptor Coregulator 2. Potency, µM (top dose mostly 106 µM), most hits filed as inhibitors. hit rate 0.065% among 280,000. TRbeta-SRC2 peptide binding, fluorescence polarization; receptor liganded with 1 µM T3. Thyroid hormone receptor beta (Homo sapiens), P10828; further: nearly all actives have a fitted effect of over 50% in size
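Polarization signal, normalized between peptide-alone and full complex controls, measured compound effects on T3-liganded human TRb LBD (0.6 uM) binding 20 nM Texas Red SRC2 peptide after 5 hr.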
TCR activator: Activators of T cell receptors: qHTS campaign; primary human leukocytes, anti-CD3, IL-2 HTRF, 48 h; Potency, µM (series often up to 9.22 µM), usual class: activators; 330,000 tested, under 10 active; AID 504894, 2011
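Compounds are tested in HTS on primary human leukocytes co-incubated with a-CD3 beads for 48 hr. IL-2 output is measured by time-resolved FRET.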
Coupling enz: qHTS Assay for Inhibitors of Fructose-1,6-bisphosphate Aldolase from Giardia Lamblia: Coupling assay counterscreen; coupling enzyme system counterscreen, AmpLite Red fluorescence; activity change, negative = inhibition, % at 58.2 µM, hits read low; hit rate 0.67% among 290,000; AID 2472, 2010; in the data active means activity change below about -30%
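Counterscreen lacking aldolase: glyceraldehyde-3-phosphate coupling-enzyme reagent preincubated 10 min at RT with compound (at 57.5 uM final), then substrate/coupling system with AmpLite Red added; fluorescence read at 525/598 nm after 20 min RT.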
NPSR antagonist: qHTS Assay for Antagonists of the Neuropeptide S Receptor: cAMP Signal Transduction; Q6W5P4; CHO-NPSR cells, cAMP TR-FRET, antagonist mode; Potency, µM (doses to about 38.3 µM), hits mostly inhibitors; hit rate 1% among 220,000; further: nearly all actives have a fitted effect of over 50% in size
Target sequence (Q6W5P4 whole entry, looked up): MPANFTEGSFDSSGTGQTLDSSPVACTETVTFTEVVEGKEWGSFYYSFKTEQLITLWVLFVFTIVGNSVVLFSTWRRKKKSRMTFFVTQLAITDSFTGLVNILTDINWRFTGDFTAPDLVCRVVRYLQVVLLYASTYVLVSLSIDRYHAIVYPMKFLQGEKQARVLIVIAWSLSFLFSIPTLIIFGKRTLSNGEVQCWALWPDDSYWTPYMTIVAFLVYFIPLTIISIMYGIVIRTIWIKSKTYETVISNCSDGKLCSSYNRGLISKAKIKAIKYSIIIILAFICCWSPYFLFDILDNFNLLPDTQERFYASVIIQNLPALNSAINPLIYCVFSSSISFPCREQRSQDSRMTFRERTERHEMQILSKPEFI
Numbers stand for hits; . = inactive; ? = inconclusive; / = not tested or not shown; ! = not active in a repeat; [ ] = dose if it differs, or a comment. Most compounds without a hit are left out; they make up all but 1% or so of the library. Unless noted, the call rests on the fitted dose curve; in most records, active means well fitted curve in the direction sought with a large enough effect; inconclusive means small, poorly fitted or top-dose-only effect, or another doubt; inactive means no such curve, though single readings can be large; an effect the other way counts as inactive or inconclusive.

SMILES	TexasRed fluor	TSHR antag	TRb-SRC2 inh	TCR activator	Coupling enz	NPSR antagonist
O=C(CCCOc1ccc(Cl)cc1Cl)N/N=C/c1ccccc1O	32µM[quencher]	.	.	.	.	.
COc1ccc(-c2nc(-c3cccs3)c(-c3cccs3)[nH]2)cc1O	.	.	.	.	.	10µM
c1coc(-c2nnc(-c3ccco3)nn2)c1	/	.	/	.	-44	/
OC1CCC(C2CCCCC2)CC1 (configuration not stated)	.	/	.	/	/	/
O=C(O)CCCNc1cc(N2CCC3(CC2)OCCO3)c2noc3c2c1C(=O)c1ccccc1-3	45µM[fluorescent]	.	22µM	/	-39	10µM
COc1ccc(-c2nnc(NC(=O)c3ccc4c(c3)OCCO4)o2)cc1	/	-94.9	/	.	.	/
O=C(/C=C/c1ccc(O)c(O)c1)O[C@H](Cc1ccc(O)c(O)c1)C(=O)O	25µM[quencher]	.	?	/	-35	.
COc1ccc(CCn2c(=O)c3cccnc3n(CC(=O)Nc3ccc(C)cc3C)c2=O)cc1OC	.	/	.	/	/	/
COc1ccc(C2CC(=O)c3cnc4c(-c5ccccc5)c(C)nn4c3C2)c(OC)c1 (configuration not stated)	.	/	.	/	/	/
Cc1nc2sc(C)c(C)n2c(=O)c1S(=O)(=O)N1CCN(c2ccccc2F)CC1	.	/	.	/	/	/
C=C1N(C)c2cc([N+](=O)[O-])c(N)cc2C1(C)C	.	.	.	.	-41	.
CN(C)c1ccc(CNC(=O)c2ccc(NC(=O)c3nsc4ccccc34)cc2)cc1	.	/	.	/	/	/
CCCCc1nnc(NC(=O)CCc2ccccc2)s1	/	.	/	.	.	/
CCCN1C(=O)S/C(=C\c2ccc(N3CCOCC3)cc2C)C1=O	.	.	.	/	.	.
CC(=O)Nc1ccc(N/C=C/C(=O)c2ccco2)cc1	.	.	.	.	.	.
CCOc1ccc(C(N)=O)cc1OC	.	.	.	.	.	.
CCOC(=O)Cc1cc(=O)n2[nH]c(C)c(-c3ccccc3)c2n1	45µM[fluorescent]	.	?	.	.	.
COc1cc(C)ccc1OCCOc1cc(C)ccc1Cl	.	.	.	.	.	10µM
O=C(CCCOc1ccc(Cl)cc1Cl)N/N=C/c1ccccc1	.	.	.	.	-48	.
Clc1ccc(-n2nnnc2-c2cnc(-c3ccncc3)nc2-c2cccs2)cc1	.	.	.	.	.	.
CCCCN(CC)c1nc(N)c(C#N)c(CC#N)c1C#N	.	.	.	/	-35	?
COc1ccc(Cc2c(C)nn(-c3nc(C)c(C(=O)Nc4cccc(C(C)=O)c4)s3)c2C)cc1	?	/	.	/	/	/
CCC(C)OC(=O)N1CCCCC1CCO (configuration not stated)	.	/	.	/	/	/
Cc1ccc(C)c2[nH]c(=O)c(CN(CCN3CCOCC3)Cc3nnnn3CC3CCCO3)cc12 (configuration not stated)	.	.	.	.	.	.
CCOc1ccc(NC(=O)Nc2ccc3nsnc3c2)cc1	.	.	.	.	.	.
SMILES	TexasRed fluor	TSHR antag	TRb-SRC2 inh	TCR activator	Coupling enz	NPSR antagonist
CCCCC(CC)COC(=O)c1ccc(C(=O)OCC(CC)CCCC)cc1 (configuration not stated)	.	/	.	/	/	/
O=C1C(Cl)=C(NCCN2CCCCC2)C(=O)c2ccccc21	.	.	.	.	-37.3	?
CCCCCCCCCCCCCCCC[n+]1ccc(/C=N/O)cc1	.	.	.	.	.	5µM
Cn1c(-[n+]2c(-c3ccccc3)cc(-c3ccccc3)cc2-c2ccccc2)nc2c([N+](=O)[O-])cccc21	.	.	.	.	.	7.9µM
CC(C)CCC[C@@H](C)[C@H]1CC[C@H]2[C@@H]3CC=C4CC(O)CC[C@]4(C)[C@H]3CC[C@]12C (some centres not stated)	.	/	.	/	.	/
O=C(O)/C=C/c1ccc(O)c(O)c1	?	.	.	.	-30!	.
